In PubChem BioAssay (NCATS):
Results filed as inconclusive are left out. Activity calls are given as the source filed them. The call rests on the fitted dose curve.

Assay: Cytotoxicity counterscreen for inhibitors of SARS-CoV-2 cell entry (AID 1645845); further: nearly all actives have a fitted effect of over 50% in size
Details: cell viability (SARS-CoV-2 entry assay cells); series mostly up to 57.1 µM; activity change, negative = cytotoxicity: at the top concentration
How it was run: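 Counterscreen run in the same HEK293-ACE2 line as the pseudotyped-particle entry assay, without particles. Viability after 48 h at 37 C was read as ATP luminescence, scaled between cell-containing and cell-free wells.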
On the % scale 0 is the no-effect control and ±100 the full control effect; potency means the concentration at half of the fitted maximal effect.

Row | SMILES | activity change, negative = cytotoxicity | Potency | outcome
1 | N#CC[C@H](C1CCCC1)n1cc(-c2ncnc3[nH]ccc23)cn1 | -3.56% (inactive) | – | –
2 | C=C1C(=CC=C2CCC[C@]3(C)[C@@H]([C@H](C)C=C[C@H](C)C(C)C)CC[C@@H]23)C[C@@H](O)C[C@@H]1O | 0.845% (inactive) | – | –
3 | CNC(=O)c1cc(Oc2ccc(NC(=O)Nc3cc(C(C)(C)C)nn3-c3ccc4ncccc4c3)c(F)c2)ccn1 | -28.9% (inactive) | – | –
4 | O=C(O)[C@H](Cc1c[nH]c2ccccc12)N1C(=O)c2ccccc2C1=O | -5.34% (inactive) | – | –
5 | c1ccc2c(-c3cnn4cc(-c5ccc(N6CCNCC6)cc5)cnc34)ccnc2c1 | – | 7.08 µM (active) | –
6 | COc1ccc(OC)c(-c2nnc3ccc(-c4ccc(OC)c(O[C@@H]5CCOC5)c4)nn23)c1 | -20.6% (inactive) | – | –
7 | CN1C(=O)C(Cc2c[nH]c3ccccc23)NC1=S (stereo not given) | – | – | inactive
8 | C[C@H](CN1CCCC1)C(=O)c1ccc(C(F)(F)F)cc1 | -2.26% (inactive) | – | –
9 | Cn1c(=O)c(F)c(Nc2ccc(I)cc2F)c2c(=O)n(C[C@@H](O)CO)cnc21 | – | – | inactive
10 | CC(=O)NCCC(=O)N[C@@H](CCC(N)=O)C(=O)N[C@@H](CO)C(=O)N[C@@H](CCC(N)=O)C(=O)N[C@@H](CCC(N)=O)C(=O)N[C@H](C(=O)N[C@@H](Cc1ccccc1)C(=O)N[C@]1(C)CCCCCCC=CCCC[C@@](C)(C(=O)N[C@@H](CCC(N)=O)C(=O)N[C@@H](CC(N)=O)C(N)=O)NC(=O)[C@H](CC(C)C)NC(=O)[C@H](CC(C)C)NC(=O)[C@@H](CCCNC(=N)N)NC(=O)[C@H](Cc2c[nH]c3ccccc23)NC(=O)[C@H](CC(C)C)NC(=O)[C@H](CC(N)=O)NC1=O)[C@H](C)O | – | – | inactive
